Results as given in PubChem BioAssay AID1626 (SRMLSC, 2009).
About 2,000 (0.91%) of roughly 220,000 compounds were called active. Inconclusive results (about 2%) are left out. These entries were drawn from the full list. Measured potencies and affinities stand elsewhere. A number with no mark means an inactive call. Rule as the data show it: inconclusive = inhibition above about 80% without an active follow-up result; inactive = below that; test concentration not stated here.

Experiment: M. tuberculosis H37Rv growth inhibitors, H37Rv strain (AID 1626);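 also: bacteria incubated seven days before Alamar blue readout; 0% = bacteria only wells and 100% = bacteria with antibiotic wells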
Conditions: hits give high values, concentration not given here

Compound | inhibition
CCN(CC)C(=O)C(=O)c1cccn1-c1cccc(Cl)c1C#N | -4.03%
CC(=O)c1c(C)[nH]c(C(=O)NCCc2cccc(C)c2)c1C | 3.77%
CCn1c(COc2ccccc2)nc2ccccc21 | -0.43%
O=C(Cc1csc(-c2ccccc2)n1)NCc1cccs1 | 2.64%
COc1ccccc1C(=O)OCc1c(F)cccc1Cl | -0.9%
CCOC(=O)c1ccc(N/C=C/C(=O)c2ccc(OC)cc2)cc1 | 77.2%
COC(=O)c1ccc(N/C=C/C(=O)c2ccc(OC)c(OC)c2)cc1 | 36.6%
COc1ccc(C(=O)/C=C/Nc2ccc(NC(C)=O)cc2)cc1OC | 0.63%
CCOC(=O)c1ccc(N/C=C/C(=O)c2ccco2)cc1 | 76.7%
O=C(Nc1ccc(F)cc1F)c1cccnc1 | -2.1%
O=C(NCCCCNC(=O)c1ccc(Br)s1)c1ccc(Br)s1 | -1.39%
CCOc1ccc(NC(=O)c2ccccc2OCC(=O)c2ccccc2)cc1 | 4%
COc1ccccc1-c1nnc(SCC(=O)N2CCOCC2)n1-c1ccccc1 | 1.2%
COCCn1c(C)cc(C(=O)CSc2nc(C)nc3sc4c(c23)CCC4)c1C | -2.28%
O=C(NCC(=O)N1CCC(N2CCCCC2)CC1)C1CCCCC1 | -10.3%
CC(C)(C)c1nnc2sc(SCC(=O)N3CCc4ccccc43)nn2c1=O | 1.69%
CCS(=O)(=O)N1CCN(C2Cc3ccccc3C2)CC1 | -4.5%
COc1ccc(NC(=O)COC(=O)/C=C/C(=O)OCC(=O)Nc2ccc(OC)c(Cl)c2)cc1Cl | -1.96%
Cc1cc(Cl)ccc1OCCCC(N)=O | -0.81%
Cc1cc(Cl)ccc1OCCCC(=O)NN | -1.79%
CCOC(=O)/C=C/C(=O)OCC(=O)Nc1ccc(OC)c(Cl)c1 | 3.02%
O=C(COC(=O)CCCOc1ccc(Cl)cc1Cl)Nc1cccc(Cl)c1 | 6.33%
O=C(O)CCCC(=O)Nc1ccc(Cl)c(Cl)c1 | -7.53%
COc1ccc(NC(=O)COC(=O)CCCOc2ccc(Cl)cc2Cl)cc1 | 12.7%
COC(=O)CCC(=O)Nc1ccc(Cl)c(Cl)c1 | -2.69%

Compound | inhibition
COc1ccc(CNC(=O)CS(=O)Cc2nc(-c3ccccc3C)oc2C)cc1 (stereo not drawn) | 7.5%
COc1ccc(/C=N/NC(=O)c2ccc(CN3c4cccc5cccc(c45)S3(=O)=O)cc2)cc1 | 0.99%
CCOC(=O)c1sc(NC(=O)CCCCl)nc1C | 6.92%
CC(C)Cn1c(N)c(C(=O)COC(=O)C2CCCCC2)c(=O)n(C)c1=O | -2.8%
Cc1cc(NC(=O)COC(=O)c2ccc(S(=O)(=O)N3CCCC3)cc2)no1 | 5.16%
CN(c1ccccc1C(=O)NC1CC2CCC1C2)S(=O)(=O)c1ccccc1 (stereo not drawn) | 5.72%
CC1CCCC/C1=N\NC(=S)Nc1cccnc1 (stereo not drawn) | -2.62%
COc1ccccc1CNC(=O)CN(C)CC(=O)Nc1cccc(F)c1 | -0.48%
COc1ccc(NC(=O)CN(C)CC(=O)Nc2ccccc2SC)cc1Cl | -0.42%
CCCCOc1ccc(C(C)NC(=O)C2CCCN(S(=O)(=O)CC)C2)cc1 (stereo not drawn) | -2.95%
CCC(=NCCO)c1c(O)n(C2CCCCC2)c(=O)[nH]c1=O | 3.46%
CCOC(=O)c1cnc2ccc(C)cc2c1Nc1ccc(N2CCOCC2)cc1 | 0.42%
CCOC(=O)c1cnc2ccc(C(=O)OC)cc2c1Nc1ccc(C(=O)O)cc1 | -2.69%
O=C(O)c1cc(-n2cccc2)ccc1N1CCOCC1 | -4.7%
COc1ccccc1NC(=S)NC1CCCCCC1 | -4.57%
CN(C)/C=C(/C(=O)c1ccccc1)n1cncn1 | -12.5%
Cc1nn(C)c(C)c1/C=C(/C(=O)C(C)(C)C)n1cncn1 | -5.89%
Cc1cccc(Sc2c([N+](=O)[O-])ncn2C)c1 | 4.79%
Cn1cnc([N+](=O)[O-])c1Oc1ccc2ccccc2c1 | 13.9%
Cn1cnc([N+](=O)[O-])c1Cl | 0.19%
CCS(=O)(=O)c1c([N+](=O)[O-])ncn1C | 76.2%
Cc1cccc(C(=O)N=c2c(C#N)cc3c(=O)n4cccc(C)c4nc3n2Cc2ccco2)c1 | -8.85%
CCN(C(=O)COC(=O)c1cc(S(=O)(=O)Nc2c(C)n(C)n(-c3ccccc3)c2=O)ccc1Cl)C1CCCCC1 | -3.86%
Cc1cccc(NC(=O)CCOc2ccccc2)c1 | -1.8%
Cc1cc(C)n(-c2nc(-c3ccccc3)cs2)n1 | 4.34%

Compound | inhibition
O=C(CNC(=O)c1ccco1)OCc1ccc(C(=O)c2ccccc2)cc1 | 3.51%
Cc1ccc(C)c(CSCC(=O)NCc2cccs2)c1 | -7.19%
Cc1cccc(N2CCN(Cc3ccoc3)CC2)c1C | 2.81%
Cc1cc(C)n(-c2nc(SCC(=O)O)c3c4c(sc3n2)CCCC4)n1 | 63.1%
Cc1cc(C)n(-c2nc(NCCCN(C)C)c3c4c(sc3n2)CCCC4)n1 | 17.3%
Cc1cc(C)n(-c2nc(SCC(=O)Nc3nccs3)c3c4c(sc3n2)COC(C)(C)C4)n1 | 23.3%
Cc1cc(C)n(-c2nc(SCCN(C)C)c3c4c(sc3n2)COC(C)(C)C4)n1 | 14.6%
CC1(C)Cc2c(sc3nc(SCC(=O)O)[nH]c(=O)c23)CO1 | -1.16%
CCCN(CC(=O)Nc1ccc(F)c(F)c1F)Cc1cc(=O)n2ccsc2n1 | -1.11%
O=C(NCc1ccco1)C12CC3CC(C1)CC(C(=O)NCc1ccco1)(C3)C2 | -5.09%
O=c1c2ccccc2nc(-c2ccccc2Cl)n1O | 2.24%
O=c1c2ccccc2nc(-c2cccc(Cl)c2)n1O | 66.9%
CC1CC(C)CN(c2ccc(C(=O)NCc3ccc4c(c3)OCO4)cc2[N+](=O)[O-])C1 (stereo not drawn) | 13.2%
Cc1ccccc1C(=O)Nc1ccc(C(=O)N/N=C/c2ccc(O)c(Br)c2)cc1 | 6.55%
CCOC(=O)N1CCC(NC(=O)C2CCCN(C(=O)c3cc4sccc4n3C)C2)CC1 (stereo not drawn) | -2.27%
O=C(NCCN1CCN(c2ccccc2)CC1)c1cccn2c(=O)c3ccccc3nc12 | 5.61%
Cc1cc(Cl)n2nc(C)c(-c3ccc(Cl)cc3)c2n1 | 0.72%
Cc1cc(NCCC(C)C)n2nc(C)c(-c3ccccc3)c2n1 | 11.3%
COCCNc1cc(C)nc2c(-c3ccccc3OC)c(C)nn12 | -2.69%
COc1ccc(CCNc2cc(C)nc3c(-c4ccccc4)cnn23)cc1OC | 1.98%
CCOC(=O)c1ccc(NC(=O)C2CCN(C(=O)c3ccc(OC)c(OC)c3)CC2)cc1 | -6.93%
O=C(NC1=NCCCCC1)c1cccc2ccccc12 | -1.94%
COc1cccc(CNCCSc2nnnn2C)c1 | 6.16%
CCNC(=O)N1CCCC(C(=O)c2ccc3cc(OC)ccc3c2)C1 (stereo not drawn) | -5.17%
COC(=O)c1ccc(CSc2nnc3c(Cl)cc(Cl)cn23)o1 | -5.19%

Compound | inhibition
CCc1ccc(NC(=O)N(Cc2ccco2)C(C)c2cccs2)cc1 (stereo not drawn) | 0.17%
CCN(CCCNC(=O)C1CCC(=O)N1C1CCCC1)c1cccc(C)c1 (stereo not drawn) | 0.34%
COc1ccc(OC(=O)c2c(C)nn(-c3ccccc3)c2C)cc1 | -12.3%
Cc1c(C(=O)Oc2cccc3ccccc23)cnn1-c1ccccc1 | 27.3%
NC(=O)CSc1nnnn1-c1ccc(OC(F)(F)F)cc1 | -7.21%
CCC1=CCN(CCc2c(C)[nH]c3ccccc23)CC1 | -0.79%
NNC(=S)Nc1c(Br)cc(F)cc1Br | -5.67%
CCC1(C)N=C(c2ccc3c(c2)OCO3)CC(c2ccccc2O)N1 (stereo not drawn) | 14.6%
COc1cccc(C2=NC(C)(C)NC(c3ccccc3O)C2)c1 (stereo not drawn) | 4.8%
CCOc1ccccc1C1N=C(c2ccc(OC)cc2)CC(c2ccccc2O)N1 (stereo not drawn) | 7.98%
Clc1ccc2nc(-c3ccc4c(c3)OCO4)cn2c1 | 4.92%
CN1CCC(N(C)CC(=O)Nc2ccccc2N2CCOCC2)CC1 | 13.7%
O=C(NCCCO)NC(=S)c1cccc2ccccc12 | -0.39%
CCc1ccc(Nc2nnc(SCC(=O)Nc3ccc(C(=O)O)cc3)s2)cc1 | -5.8%
CCc1ccc(Nc2nnc(SCC(=O)NC(=O)c3cccn3C)s2)cc1 | 2.04%
Cc1cc(NC(=O)CSc2nnc(Nc3ccccc3C)s2)no1 | -2.04%
Cc1cccc(Nc2nnc(SCC(=O)Nc3ccc(C(=O)O)cc3)s2)c1 | 13.8%
CCc1ccccc1NC(=O)CN(C)C(=O)CSc1nnc(Nc2cccc(C)c2)s1 | 6.25%
Cc1ccc(C)c(SCC(=O)Nc2cccnc2Cl)c1 | 18.9%
CCOC(=O)c1cc2c(ccn2-c2ccc(F)cc2)n1CC(=O)N1CCN(C(=O)c2ccco2)CC1 | -1.91%
Clc1ccccc1CNC1CN2CCC1CC2 (stereo not drawn) | 5.7%
CCNc1ncnc2c1cnn2C | -10.7%
Cc1ccc(SCc2[nH]nc3c2C2(C(=O)Nc4ccc([N+](=O)[O-])cc42)C(C#N)=C(N)O3)cc1 (stereo not drawn) | -2.15%
